In PubChem BioAssay (Tox21):
Records with an inconclusive call do not appear. Some compounds were tested as several samples or in several runs, with calls that do not always agree. The source made the active and inactive calls. The call rests on the fitted dose curve; in most records, active means well fitted curve in the direction sought with a large enough effect in the repeat runs; inconclusive means weak or mixed curves; inactive means no such curve, though single readings can be large; an effect the other way counts as inactive or inconclusive.

Assays:
[1] = qHTS RealTime-Glo MT Cell Viability Assay in HEK293 cells - 16 hour (AID 1224872); further: nearly all actives have a fitted effect of over 50% in size; further: potency means the concentration at half of the fitted maximal effect
Summary of the method: (§1)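 Cells + reagent dispensed (600 cells/well, HEK293) → 5 h at 37 C/5% CO2 → 23 nL compound in DMSO pinned → 40 h at 37 C → luminescence read at 0, 8, 16, 24, 32, 40 h.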

[2] = qHTS RealTime-Glo MT Cell Viability Assay in HEK293 cells - 40 hour (AID 1224874); details: RealTime-Glo luminescence; max response: stronger effect = lower value; further: nearly all actives have a fitted effect of over 50% in size; further: potency means the concentration at half of the fitted maximal effect
Summary of the method: (§2)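 Luminescence readout at each listed time point; HEK293, 600 cells/well, RealTime-Glo MT reagent added with cells; compounds pinned (23 nL in DMSO) after 5 h at 37 C; continuous culture at 37 C.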

[3] = A CellTox Green Cytotoxicity Assay to monitor cytotoxicity in HEK293 cells - 24 hour (AID 1224875); further: nearly all actives have a fitted effect of over 45% in size; further: potency means the concentration at half of the fitted maximal effect
Summary of the method: (§3)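 Read-out: fluorescence of a cell-impermeant cyanine dye staining DNA of dead cells, proportional to cytotoxicity. HEK293, 600 cells/well with reagent, compound (23 nL DMSO) added after 5 h; reads at 0, 8, 16, 24, 32, 40 h.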

[4] = A CellTox Green Cytotoxicity Assay to monitor cytotoxicity in HepG2 cells - 16 hour (AID 1224876); further: nearly all actives have a fitted effect of over 45% in size; further: potency means the concentration at half of the fitted maximal effect
Summary of the method: (§4)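 HepG2, 600 cells/well premixed w/ CellTox Green; 5 h settle, 37 C/5% CO2; pintool cpd add (DMSO); 37 C, 40 h; fluorescence read at 0, 8, 16, 24, 32, 40 h.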

[5] = qHTS RealTime-Glo MT Cell Viability Assay in HepG2 cells - 32 hour (AID 1224877); further: nearly all actives have a fitted effect of over 55% in size; further: potency means the concentration at half of the fitted maximal effect
Summary of the method: (§5)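 Real-time, nonlytic viability: 600 HepG2 cells/well mixed with NanoLuc enzyme plus prosubstrate; 5 h settle, compound (DMSO) added by pintool; luminescence monitored over 40 h at 37 C.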

[6] = A CellTox Green Cytotoxicity Assay to monitor cytotoxicity in HepG2 cells - 24 hour (AID 1224878); further: nearly all actives have a fitted effect of over 45% in size; further: potency means the concentration at half of the fitted maximal effect
Summary of the method: as §4

[7] = qHTS RealTime-Glo MT Cell Viability Assay in HEK293 cells - 0 hour (AID 1224880); further: top concentration of the series differs between compounds; nearly all actives have a fitted effect of over 45% in size
Summary of the method: as §2

[8] = A CellTox Green Cytotoxicity Assay to monitor cytotoxicity in HEK293 cells - 32 hour (AID 1224881); further: nearly all actives have a fitted effect of over 40% in size; further: potency means the concentration at half of the fitted maximal effect
Summary of the method: as §3

[9] = A CellTox Green Cytotoxicity Assay to monitor cytotoxicity in HepG2 cells - 0 hour (AID 1224882); further: nearly all actives have a fitted effect of over 35% in size; further: potency means the concentration at half of the fitted maximal effect
Summary of the method: as §4

[10] = A CellTox Green Cytotoxicity Assay to monitor cytotoxicity in HEK293 cells - 8 hour (AID 1224884); further: nearly all actives have a fitted effect of over 35% in size; further: potency means the concentration at half of the fitted maximal effect
Summary of the method: as §3

[11] = qHTS RealTime-Glo MT Cell Viability Assay in HEK293 cells - 24 hour (AID 1224886); further: nearly all actives have a fitted effect of over 50% in size; further: potency means the concentration at half of the fitted maximal effect
Summary of the method: as §1

[12] = qHTS RealTime-Glo MT Cell Viability Assay in HEK293 cells - 8 hour (AID 1224887); further: nearly all actives have a fitted effect of over 50% in size; further: potency means the concentration at half of the fitted maximal effect
Summary of the method: as §2

[13] = qHTS RealTime-Glo MT Cell Viability Assay in HepG2 cells - 0 hour (AID 1224889); further: nearly all actives have a fitted effect of over 50% in size
Summary of the method: as §5

[14] = A CellTox Green Cytotoxicity Assay to monitor cytotoxicity in HepG2 cells - 8 hour (AID 1224890); further: nearly all actives have a fitted effect of over 45% in size; further: potency means the concentration at half of the fitted maximal effect
Summary of the method: as §4

[15] = qHTS assay to identify small molecule antagonists of the estrogen receptor alpha (ER-alpha) signaling pathway using the BG1 cell line in the presence of 0.1 nM 17-beta-estradiol - cell viability counter screen (AID 1259241); further: nearly all actives have a fitted effect of over 40% in size; further: potency means the concentration at half of the fitted maximal effect
Summary of the method: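 Viability in VM7Luc4E2 cells after 22 hr compound exposure under 0.1 nM 17beta-estradiol stimulation, by CellTiter-Fluor.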

[16] = qHTS RealTime-Glo MT Cell Viability Assay in HepG2 cells - 8 hour (AID 1224873); further: nearly all actives have a fitted effect of over 55% in size
Summary of the method: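 HepG2 cells mixed with RealTime-Glo MT reagents (NanoLuc plus cell-permeant prosubstrate) were seeded at 600 cells/well, incubated 5 h at 37 C/5% CO2, then pinned with compounds in DMSO; nonlytic luminescence tracked viability during 40 h treatment.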

[17] = A CellTox Green Cytotoxicity Assay to monitor cytotoxicity in HepG2 cells - 32 hour (AID 1224883); further: nearly all actives have a fitted effect of over 50% in size; further: potency means the concentration at half of the fitted maximal effect
Summary of the method: as §4

[18] = qHTS RealTime-Glo MT Cell Viability Assay in HepG2 cells - 16 hour (AID 1224885); further: nearly all actives have a fitted effect of over 50% in size; further: potency means the concentration at half of the fitted maximal effect
Summary of the method: as §5

[19] = A CellTox Green Cytotoxicity Assay to monitor cytotoxicity in HEK293 cells - 16 hour (AID 1224888); further: nearly all actives have a fitted effect of over 35% in size; further: potency means the concentration at half of the fitted maximal effect
Summary of the method: as §3

[20] = A CellTox Green Cytotoxicity Assay to monitor cytotoxicity in HepG2 cells - 40 hour (AID 1224879); further: nearly all actives have a fitted effect of over 40% in size; further: potency means the concentration at half of the fitted maximal effect
Summary of the method: as §4
On the % scale 0 is the no-effect control and ±100 the full control effect.

CCC(C)c1cc([N+](=O)[O-])cc([N+](=O)[O-])c1OC(=O)C=C(C)C (centres undefined)
inactive: Potency [3] | Potency [4] | Potency [6] | Potency [7] | Potency [8] | Potency [9] | Potency [10] | Potency [13] | Potency [14]
active: Potency [1] 49 µM | Potency [2] 21.9 µM | Potency [5] 49 µM | Potency [11] 38.9 µM | Potency [12] 49 µM | Potency [15] 61.1 µM

CS(=O)(=O)c1ccc(C(=O)C2C(=O)CCCC2=O)c([N+](=O)[O-])c1
active: Potency [1] 12.5 µM | Potency [3] 44.4 µM | Potency [4] 44.4 µM | Potency [6] 39.6 µM | Potency [8] 44.4 µM | Potency [9] 39.6 µM | Potency [17] 44.4 µM | Potency [10] 44.4 µM | Potency [11] 25 µM | Potency [12] 21.4 µM | Potency [19] 44.4 µM | Potency [14] 39.6 µM
inactive: Potency [16] | Potency [5] | Potency [7] | Potency [18] | Potency [13] | Potency [15]

CCN(CC)C(=S)[S-].CCN(CC)C(=S)[S-].[Zn+2]
active: Potency [1] 5.45 µM | Potency [2] 2.73 µM | Potency [3] 15.4 µM | Potency [5] 13.7 µM | Potency [6] 12.2 µM | Potency [20] 10.9 µM | Potency [8] 15.4 µM | Potency [17] 9.69 µM | Potency [18] 13.7 µM | Potency [11] 4.86 µM | Potency [15] 1.92 µM
inactive: Potency [7] | Potency [9] | Potency [10] | Potency [13] | Potency [14]

CC(C)[C@H](C(=O)OC(C#N)c1cccc(Oc2ccccc2)c1)c1ccc(OC(F)F)cc1 (some centres undefined)
inactive: Potency [1] | max response [2] -16.8% | Potency [3] | Potency [4] | Potency [5] | Potency [6] | Potency [20] | Potency [7] | Potency [8] | Potency [9] | Potency [17] | Potency [10] | Potency [18] | Potency [11] | Potency [12] | Potency [19] | Potency [13] | Potency [15]

Clc1ccc(-c2ccc(Cl)c(Cl)c2Cl)c(Cl)c1Cl
inactive: Potency [1] | Potency [16] | Potency [3] | Potency [4] | Potency [20] | Potency [8] | Potency [9] | Potency [17] | Potency [10] | Potency [18] | Potency [12] | Potency [19] | Potency [13] | Potency [14] | Potency [15]

O=c1oc2ccccc2c(O)c1Cc1c(O)c2ccccc2oc1=O
inactive: Potency [1] | max response [2] 0.643% | Potency [3] | Potency [4] | Potency [5] | Potency [6] | Potency [20] | Potency [8] | Potency [9] | Potency [17] | Potency [10] | Potency [11] | Potency [12] | Potency [19] | Potency [15]

CC(c1ccc(O)cc1)c1ccc(O)cc1
45.9 µM (active) and inactive: Potency [1] | Potency [11]
inactive: Potency [16] | Potency [3] | Potency [4] | Potency [5] | Potency [20] | Potency [7] | Potency [8] | Potency [9] | Potency [17] | Potency [18] | Potency [12] | Potency [19] | Potency [13] | Potency [14] | Potency [15]

Cc1cc(C(F)(C(F)(F)F)C(F)(F)F)ccc1NC(=O)c1cccc(I)c1C(=O)NC(C)(C)CS(C)(=O)=O
inactive: Potency [1] | Potency [16] | Potency [3] | Potency [4] | Potency [5] | Potency [6] | Potency [20] | Potency [7] | Potency [8] | Potency [9] | Potency [17] | Potency [10] | Potency [18] | Potency [12] | Potency [19] | Potency [13] | Potency [14] | Potency [15]

Clc1ccc(CO/N=C(\Cn2ccnc2)c2ccc(Cl)cc2Cl)c(Cl)c1
inactive: Potency [3] | Potency [8] | Potency [9] | Potency [10] | Potency [13] | Potency [15]
active: Potency [1] 21.3 µM | Potency [2] 21.3 µM | Potency [20] 26.8 µM | Potency [18] 21.3 µM | Potency [11] 21.3 µM | Potency [12] 19 µM

CCCCCCCCCCCCCCC(Br)C(=O)O (centres undefined)
inactive: Potency [1] | max response [2] -7.18% | Potency [3] | Potency [4] | Potency [5] | Potency [8] | Potency [9] | Potency [10] | Potency [18] | Potency [11] | Potency [12] | Potency [13] | Potency [14] | Potency [15]
active: Potency [20] 17.4 µM | Potency [17] 17.4 µM

CC(C)(C)c1ccc(CSc2cnn(C(C)(C)C)c(=O)c2Cl)cc1
active: Potency [1] 0.436 µM | Potency [2] 0.0069 µM | Potency [11] 0.0389 µM | Potency [12] 7.76 µM
inactive: Potency [3] | Potency [4] | Potency [6] | Potency [8] | Potency [9] | Potency [10] | Potency [19] | Potency [13]

Nc1ccc(Cc2ccc(N)c(Cl)c2)cc1Cl
active: Potency [1] 29.9 µM | Potency [2] 23.7 µM | Potency [11] 26.6 µM | Potency [12] 29.9 µM
inactive: Potency [3] | Potency [4] | Potency [6] | Potency [20] | Potency [7] | Potency [8] | Potency [9] | Potency [17] | Potency [10] | Potency [18] | Potency [19] | Potency [14]

CN(C)[C@@H]1C(=O)C(C(N)=O)=C(O)[C@@]2(O)C(=O)C3=C(O)c4c(O)ccc(Cl)c4[C@@](C)(O)[C@H]3C[C@@H]12
inactive: Potency [1] | Potency [16] | Potency [3] | Potency [4] | Potency [5] | Potency [6] | Potency [20] | Potency [7] | Potency [8] | Potency [9] | Potency [17] | Potency [10] | Potency [18] | Potency [12] | Potency [19] | Potency [13] | Potency [15]

CCCOCC(=Nc1ccc(Cl)cc1C(F)(F)F)n1ccnc1
active: Potency [1] 43.6 µM | Potency [2] 48.9 µM | Potency [3] 48.9 µM | Potency [4] 43.6 µM | Potency [6] 43.6 µM | Potency [8] 48.9 µM | Potency [17] 43.6 µM | Potency [10] 54.9 µM | Potency [11] 43.6 µM | Potency [12] 43.6 µM | Potency [19] 54.9 µM
inactive: Potency [7] | Potency [9] | Potency [13]
